Results taken from the supplement of paper PMC10646978.
± gives the standard deviation.

Assays:
Conditions in all cases: modulator concentration 10 µM
[1] = tested on: RAW-Dual (murine macrophage reporter line); test: NF-kB reporter (SEAP) activity fold change vs agonist alone; higher = enhanced NF-kB activity
In short: (§1)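 Overnight stimulation with a PRR agonist followed pre-incubation for 1 hour at 37 °C with compound at 10 μM final. This was done in RAW-Dual murine macrophage reporter cells seeded at 50 000 per well in 384-well plates. NF-κB (SEAP, QUANTI-Blue absorbance at 620 nm) and IRF (Lucia luciferase, QUANTI-Luc luminescence) were read from the supernatant. Each reporter's fold change relative to the mean agonist-only control on the same plate was averaged over replicate plates.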

[2] = tested on: RAW-Dual (murine macrophage reporter line); test: IRF reporter (Lucia luciferase) activity fold change vs agonist alone; higher = enhanced IRF activity
In short: as §1

[3] = tested on: RAW-Dual (murine macrophage reporter line); test: viability score (confluency relative to resting cells, overnight) (fraction); higher = more viable, active = viable (0.7 or more)
In short: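 Overnight exposure to 10 μM final compound was carried out on RAW-Dual macrophages in 384-well plates. IncuCyte software generated two confluency masks over all wells imaged with IncuCyte. The viability score gives confluency in relation to resting cells. A compound met the cutoff if each mask exceeded 70% of resting cells.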

[4] = agonist: CpG ODN 1826 0.5 ug/mL

SMILES	NF-kB reporter [1, 4]	NF-kB reporter ([1]; agonist: LPS 0.1 ug/mL)	NF-kB reporter ([1]; agonist: MPLA […])	IRF reporter ([2]; agonist: 3'3'-cGAMP 10 ug/mL)	IRF reporter ([2]; agonist: LPS 0.1 ug/mL)	IRF reporter ([2]; agonist: MPLA […])	viability score [3]
Cc1ccc(C(=O)N2N=C(c3ccncc3)CC2(O)C(F)(F)F)cc1 (centres undefined)	0.764 ± 0.062	0.831 ± 0.12	0.985 ± 0.097	0.86 ± 0.043	1.26 ± 0.081	1.29 ± 0.14	1.01 (active)
O=C1Cc2cc(NC(=O)c3ccc(OC(F)(F)F)cc3)ccc2N1	1.19 ± 0.083	0.929 ± 0.076	0.998 ± 0.068	0.643 ± 0.034	0.959 ± 0.059	0.99 ± 0.13	1 (active)
CC(=O)Nc1nnc(S(N)(=O)=O)s1	1.57 ± 0.56	1.08 ± 0.18	1.07 ± 0.11	0.941 ± 0.029	1.28 ± 0.32	0.921 ± 0.095	0.998 (active)
COc1ccc(OC)c(C2CC(c3ccc(Cl)cc3)=NN2S(C)(=O)=O)c1 (centres undefined)	0.853 ± 0.073	0.897 ± 0.09	1.04 ± 0.12	0.829 ± 0.068	1.15 ± 0.22	1.19 ± 0.43	0.986 (active)
CC(=NNC(=O)CNc1ccccc1C)c1ccc(Br)cc1	1.09 ± 0.093	1.01 ± 0.14	1.03 ± 0.098	0.998 ± 0.032	1.23 ± 0.13	1.38 ± 0.19	0.982 (active)
COc1ccccc1OCC(O)CN1CCN(CC(=O)Nc2c(C)cccc2C)CC1.Cl.Cl (centres undefined)	0.724 ± 0.11	0.982 ± 0.19	0.991 ± 0.064	0.908 ± 0.064	1.05 ± 0.23	0.931 ± 0.16	0.991 (active)
COc1ccc(-c2cc(C(F)(F)F)n3nc(C(=O)Nc4cc(OC)c(OC)c(OC)c4)c(Cl)c3n2)cc1OC	0.885 ± 0.081	1.01 ± 0.089	0.795 ± 0.058	0.566 ± 0.14	1.27 ± 0.19	1.1 ± 0.12	1.01 (active)
CCOC(=O)c1ccc2nc(NC(=O)c3ccco3)sc2c1	0.971 ± 0.079	0.876 ± 0.064	1.13 ± 0.14	0.996 ± 0.051	1.35 ± 0.19	1.58 ± 0.3	1.01 (active)
c1ccc(CSc2nnc(-c3ccncc3)[nH]2)cc1	1.08 ± 0.085	0.945 ± 0.097	1.04 ± 0.028	0.582 ± 0.033	0.888 ± 0.043	0.872 ± 0.09	0.996 (active)
O=C(NCCC(CCO)c1ccccc1)c1cccc(Br)c1 (centres undefined)	0.731 ± 0.033	1.03 ± 0.093	0.988 ± 0.053	0.653 ± 0.031	0.927 ± 0.18	0.958 ± 0.35	0.996 (active)
CN1CCC(COc2cnc(-c3cccc(Cn4nc(-c5cccc(C#N)c5)ccc4=O)c3)nc2)CC1	0.884 ± 0.28	1 ± 0.055	1.06 ± 0.082	0.713 ± 0.04	1.11 ± 0.14	1.37 ± 0.36	0.625 (inactive)
COc1cc(C(=O)Nc2ccc(-c3ccc(N4CCC(C)CC4)nn3)cc2)cc(OC)c1OC	0.862 ± 0.1	0.879 ± 0.073	0.754 ± 0.12	1.02 ± 0.087	1.26 ± 0.11	1.59 ± 0.12	0.913 (active)
NS(=O)(=O)c1ccc2c(c1)CCCC2	0.512 ± 0.11	0.806 ± 0.22	0.661 ± 0.15	0.932 ± 0.057	0.925 ± 0.073	0.957 ± 0.3	0.863 (active)
Cc1cncc(CN2CCC(=C3c4ccc(Cl)cc4CCc4cccnc43)CC2)c1.O=C(O)/C=C/C(=O)O	1.46 ± 0.14	1.19 ± 0.096	1.73 ± 0.23	0.931 ± 0.097	0.799 ± 0.092	1.29 ± 0.16	1 (active)
COc1ccc(C(=O)Nc2cccc([N+](=O)[O-])c2)cc1I	1.03 ± 0.083	1.01 ± 0.071	0.95 ± 0.081	0.801 ± 0.037	1.02 ± 0.13	1.04 ± 0.23	0.997 (active)
Cc1cc(C(=O)NNCc2ccccc2)no1 [Prestw-795]	1.09 ± 0.18	1.18 ± 0.11	0.992 ± 0.076	0.958 ± 0.026	1.06 ± 0.24	1.29 ± 0.14	0.997 (active)
CCOC(=O)C1=C(C)NC(=O)N(C(C)=O)C1c1ccc(Br)cc1 (centres undefined)	0.554 ± 0.032	0.898 ± 0.1	0.868 ± 0.052	1.28 ± 0.044	1.66 ± 0.14	1.34 ± 0.2	0.621 (inactive)
CN1CCC(=C2c3ccccc3C=Cc3ccccc32)CC1.Cl	0.727 ± 0.13	0.808 ± 0.067	0.904 ± 0.048	0.794 ± 0.049	1 ± 0.19	0.974 ± 0.2	0.651 (inactive)
CC(=O)Nc1ccc(C(=O)CSc2nnc[nH]2)cc1	0.771 ± 0.06	0.877 ± 0.072	1.01 ± 0.087	0.916 ± 0.045	1.33 ± 0.086	1.47 ± 0.14	1.01 (active)
CCOC(=O)[C@H](CCc1ccccc1)N[C@H]1CCc2ccccc2N(CC(=O)O)C1=O [Prestw-1129]	1.13 ± 0.097	0.978 ± 0.079	0.941 ± 0.06	1.02 ± 0.045	1 ± 0.047	0.879 ± 0.087	0.994 (active)
CCc1nc2ccc(C(=O)NC3CCC(n4cccn4)CC3)cc2s1 (centres undefined)	1.02 ± 0.098	1.04 ± 0.082	1.03 ± 0.054	0.959 ± 0.047	0.964 ± 0.045	0.925 ± 0.14	1 (active)
Oc1ccc(Nc2nc(Nc3ccc(O)cc3)nc(N3CCOCC3)n2)cc1	0.559 ± 0.13	2.28 ± 0.18	4.45 ± 0.34	0.383 ± 0.016	2.4 ± 0.25	4.43 ± 1.1	0.757 (active)
CCN(CC)CCOC(=O)c1ccc(N)cc1.Cl	1.29 ± 0.2	1.08 ± 0.26	1.89 ± 0.82	0.923 ± 0.039	1.22 ± 0.43	1.16 ± 0.13	0.996 (active)
CC1(C)CCC2(C(=O)O)CCC3(C)C(=CCC4C5(C)CCC(O)C(C)(C)C5CCC43C)C2C1 (centres undefined)	1.18 ± 0.28	1.12 ± 0.088	0.942 ± 0.095	0.878 ± 0.03	1.3 ± 0.18	1.24 ± 0.18	0.999 (active)
OCC1OC(Oc2ccc(O)cc2)C(O)C(O)C1O (centres undefined)	1.23 ± 0.3	0.965 ± 0.069	1.02 ± 0.08	0.891 ± 0.049	1.14 ± 0.2	1.2 ± 0.11	1 (active)
Cc1ccc(Nc2ccc(NC(=O)C(C)C)cc2)nn1	0.988 ± 0.042	0.993 ± 0.082	1.11 ± 0.07	1.05 ± 0.048	1.2 ± 0.26	1.29 ± 0.44	0.981 (active)
O=C(Cc1ccc(Cl)cc1)Nc1ccc2oc(-c3c(F)c(F)c(F)c(F)c3F)nc2c1	0.931 ± 0.097	0.882 ± 0.12	0.696 ± 0.059	0.698 ± 0.028	1.32 ± 0.12	1.07 ± 0.11	1.01 (active)
